Results on 24 molecules are retold here after PubChem BioAssay (Tox21).

Records with an inconclusive call do not appear. Calls of active or inactive are those of the source. Calls follow the shape of the full dose curve.

A short description of this experiment: qHTS assay for small molecule agonists of the p53 signaling pathway - cell viability (AID 651633).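 Also: p53RE-bla HCT reporter cells with a stable beta-lactamase p53 reporter; nearly all actives have a fitted effect of over 30% in size.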 The following applies: p53RE-bla HCT-116 viability, ATP luminescence, 16 h; series mostly up to 83.3 µM. The gist of the method: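 Viability counter-read: CellTiter-Glo luminescence (30 min, room temperature) in the same p53RE-bla plates. These plates had been exposed to compounds for 16 h at 37 C.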
(In general: qHTS replaces the single test concentration by a dilution series.)
With `O=C[C@H](O)[C@@H](O)[C@H](O)[C@H](O)CO`, the molecule was classed as inactive.
As for `CCO[Si](CCC1CCC2OC2C1)(OCC)OCC` (centres undefined), the entry is “inactive”.
Take `CN1C(=O)N(C)C(O)C1O` (centres undefined): the call was inactive.
`O=C1NC(=O)[C@@]2(CCOc3ccc(F)cc32)N1`: the call was inactive.
As for `CCOC(=O)c1c(C)n(C)c2ccc(O)cc12`, the outcome was inactive.
As to `O=C(CCCN1CCC(O)(c2cccc(C(F)(F)F)c2)CC1)c1ccc(F)cc1`, the molecule was classed as inactive.
On to `CCN(Cc1ccncc1)C(=O)C(CO)c1ccccc1` (centres undefined), for which the call was inactive.
Regarding `CC(=O)CC(C)C`, the result was inactive.
With `CC(=O)OCC(=O)[C@@]1(O)CC[C@H]2[C@@H]3CCC4=CC(=O)CC[C@]4(C)[C@H]3C(=O)C[C@@]21C`, the result was inactive.
For the molecule `CC(=O)CC(C)(C)C1CCCCC1`, the result was inactive.
For `CCc1ccc(O)c(OC)c1`, the outcome was inactive.
Take `O=S(O)CO`: the result was inactive.
Regarding `CC(=O)OCC(CCn1cnc2cnc(N)nc21)COC(C)=O`, the molecule was classed as inactive.
Take `Cc1c(O)cccc1O`: the molecule was called inactive.
As for `c1cnc(N2CCN(Cc3ccc4c(c3)OCO4)CC2)nc1`, the outcome was inactive.
Regarding `OCCCC1CCCCC1`, the molecule was called inactive.
As for `CC/C=C\CC/C=C/C(OCC)OCC`, the entry is “inactive”; as for `COCCCOCCCOC`, “inactive”.
On to `COc1ccc(CCN(C)CCCC(C#N)(c2cc(OC)c(OC)c(OC)c2)C(C)C)cc1OC` (centres undefined), for which the outcome was inactive.
Consider `CC(C)(CC(=O)O)C(=O)O`, for which the outcome was inactive.
`COc1nc(N)nc2c1ncn2[C@@H]1O[C@H](CO)[C@@H](O)[C@@H]1O`: the molecule was called inactive.
As for `CCN1CCC[C@H]1CNC(=O)c1cc(S(N)(=O)=O)ccc1OC`, the entry is “inactive”; as for `COC(=O)c1c(Cl)c(Cl)c(C(=O)OC)c(Cl)c1Cl`, “inactive”; as for `CN1CCC(=C2c3ccccc3CC(=O)c3sccc32)CC1`, “inactive”.
